Our source for the Potency and outcome values is PubChem BioAssay (Tox21).

The nature of test [1]: qHTS assay to identify small molecule agonists of the RXR signaling pathway - cell viability counter screen (AID 1159529). Note: nearly all actives have a fitted effect of over 50% in size. Note: potency is the fitted concentration of half-maximal effect. A digest of the protocol:
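Viability read-out for the RXR-alpha agonist qHTS: luminescent CellTiter-Glo signal after 30 min at RT. HEK 293T bla reporter cells, 2% charcoal-stripped FBS, 16 hr compound incubation; tetraoctyl ammonium bromide as cytotoxic control.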

Test [2] can be described thus: qHTS assay to identify small molecule antagonists of the retinoid acid receptor (RAR) signaling pathway - cell viability counter screen (AID 1159551). Note: nearly all actives have a fitted effect of over 35% in size. The method in brief:
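C3RL4 RARE-luciferase line; cpds + retinol 1 uM final, 6 h, 37 C/5% CO2; CellTiter-Glo ATP luminescence, 30 min RT.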

Test [3] in a line: qHTS assay to identify small molecule antagonists of the retinoic acid receptor (RAR) signaling pathway (AID 1159552; note: nearly all actives have a fitted effect of over 50% in size). A digest of the protocol:
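Using a RARE-driven luciferase construct in C3RL4 cells, retinol at 1 uM final provided the agonist stimulus while compounds were co-applied. After 6 hours at 37 C, luminescence was recorded to flag inhibitors of retinol signaling.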

The nature of test [4]: qHTS assay to identify small molecule agonists of the retinoic acid receptor (RAR) signaling pathway (AID 1159553). Note: potency is the fitted concentration of half-maximal effect. The method in brief: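 RARE-luc C3RL4 cells; overnight attachment 37 C/5% CO2; compound (DMSO) 6 hr; luciferase reagent, 30 min RT; luminescence read-out.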
Test [5] in a line: qHTS assay to identify small molecule antagonists of the estrogen related receptor (ERR) signaling pathway - cell viability counter screen (AID 1224818). Note: series mostly up to about 46 µM. A digest of the protocol: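 Fluorescence from CellTiter-Fluor, read 30 min after reagent addition at 37 C, measured viability of ERR cells exposed to compounds for 17.5 h. Cells had settled 6 h before dosing.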
A short description of test [6]: qHTS assay to identify small molecule antagonists of the estrogen related receptor (ERR) signaling pathway (AID 1224819;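 note: luminescence from an ERR-driven luciferase reporter measured with One-Glo reagent; series mostly up to about 46 µM; nearly all actives have a fitted effect of over 50% in size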). A digest of the protocol: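 Luminescence readout (One-Glo, 30 min, RT) of ERR cell line after 18 h compound exposure at 37 C; cells seeded 2,000/well, pre-incubated 6 h, compounds pinned from DMSO stocks.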
Test [7] in a line: qHTS assay to identify small molecule agonists of the estrogen related receptor (ERR) signaling pathway (AID 1224820). The method in brief: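 An ERR cell line provided by NTP was seeded at 2,000 cells per well and allowed to settle for 6 h before compounds in DMSO were added. After 18 h at 37 C, luciferase activity was measured by One-Glo luminescence.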
Test [8] concerns estrogen-related receptor alpha (ERRalpha) with PGC-1alpha coactivator, human. In words: qHTS assay to identify small molecule antagonists of the estrogen related receptor signaling pathway with the pleiotropic PPARgamma coactivator (PGC) (AID 1224821; calls by dose curve;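 note: series mostly up to about 46 µM; lower luminescence signal means antagonism of PGC/ERR signalling; nearly all actives have a fitted effect of over 50% in size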). A digest of the protocol: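 A PGC/ERR cell line supplied by NTP is seeded, allowed 6 h at 37 C, and treated with test compounds in DMSO for 18 h. Signal is then measured as luciferase luminescence using One-Glo.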

The nature of test [9]: qHTS assay to identify small molecule antagonists of the estrogen related receptor signaling pathway with the pleiotropic PPARgamma coactivator (PGC) cell viability counter screen (AID 1224822; note: series mostly up to about 46 µM). The method in brief:
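Fluorescence read-out of CellTiter-Fluor after 30 min at 37 C; PGC/ERR cells, 2,000 per well, had been exposed to DMSO-dissolved compounds for 17.5 h following a 6 h pre-incubation.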

Inconclusive results are not listed. Calls of active or inactive are those of the source. Unless noted, calls come from the whole dose curve; as a rule, active = well fitted curve in the direction sought with a large enough effect in the repeat runs; inconclusive = weak or mixed curves; inactive = no such curve, though single readings can be large; an effect the other way counts as inactive or inconclusive.

Turning to `Cc1ccc(S)cc1`, the Potency entry in [1] and in test [2] was “inactive” in each case.

Regarding `Nc1c(I)cc(I)c(C(=O)N(CCC(=O)O)c2ccccc2)c1I`, the Potency entry in test [1], in test [2], in test [3] and in [4] was “inactive” each time.

Take `O=c1[nH]c2ccc(S(=O)CCN3CCC(Cc4ccc(F)cc4)CC3)cc2o1` (stereo unspecified): the Potency entry in test [1], in test [2], in test [3] and in [4] was “inactive” in each case.

For the compound `CCCOC(=O)c1ccc(C(=O)OCCC)nc1`, the Potency entry in test [1], in test [2] and in test [3] was “inactive” throughout. Further, the Potency in test [4] is 68.6 µM (active).

As to `COC(=O)Nc1nc2ccc(C(=O)c3cccs3)cc2[nH]1`, the Potency entry in test [1], in test [2], in test [3], in test [4], in [6] and in test [8] was “inactive” each time. The outcome in [5], in test [7] and in [9] was inactive.

Consider `CC(=O)OCC(=O)[C@H]1CC[C@H]2[C@@H]3CCC4=CC(=O)CC[C@]4(C)[C@H]3CC[C@]12C`, for which the Potency result in test [1], in [2] and in test [4] was “inactive” throughout.

Regarding `Fc1c(F)c(F)c(Br)c(F)c1F`, the Potency result in [1], in test [2] and in [4] was “inactive” throughout.

On to `O=C(CCCN1CCC(O)(c2ccc(Br)cc2)CC1)c1ccc(F)cc1`, for which the Potency entry in test [1], in test [2] and in [4] was “inactive” in each case.

As to `CC1=NN(c2ccc(C(=O)O)cc2)C(=O)C1`, the Potency entry in test [1], in [2] and in test [3] was “inactive” in each case. Besides, the Potency in test [4] was 68.6 µM (active).

Take `CCCCCCCCCCCC[N+](C)(C)CCCS(=O)(=O)[O-]`: the Potency result in test [1], in [2], in [3] and in test [4] was “inactive” each time.

As to `Nc1ccc(S(=O)(=O)O)cc1`, the Potency result in test [1], in test [2], in test [3] and in [4] was “inactive” throughout.

`N#C/C(=C1\SCC(c2ccccc2Cl)S1)n1ccnc1` (stereo unspecified): the Potency result in test [1], in test [2], in [3] and in [4] was “inactive” each time.

Regarding `ON(Cc1ccccc1)Cc1ccccc1`, the Potency result in [1], in [2], in test [3] and in test [4] was “inactive” each time.

For `O=C(Nc1ccc([N+](=O)[O-])cc1)Nc1ccc([N+](=O)[O-])cc1`, the Potency in [1] is 952 nM (active). Moreover, the Potency result in test [2], in test [3] and in test [4] was “inactive” each time.
